Some test systems named below: SK-MEL-2 melanoma; EKVX NSCLC; SN12C renal; UO-31 renal; TK-10 renal; ACHN renal; CAKI-1 renal; A498 renal; CCRF-CEM leukemia; MOLT-4 leukemia; SR leukemia; RPMI-8226 leukemia; OVCAR-8 ovarian; OVCAR-5 ovarian; OVCAR-4 ovarian; SK-OV-3 ovarian; IGROV1 ovarian; OVCAR-3 ovarian; HS 578T breast; NCI/ADR-RES ovarian.
Holding throughout (experiment): NCI-60 one-dose screen, 48 h (100 = growth as untreated, 0 = no growth, -100 = all killed)
Common to all, as to settings: 10 µM unless noted

Several values for one entry are separate records, joined by “and”; a condition that tells them apart may be missing. Equal entries are not always repeated. About 83,000 compounds went through this panel and 20% of them were active in at least one assay; those are over-represented in the sample as a whole.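 In brief: 96-well plates, 48 h treatment, single concentration, percent growth endpoint.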 Activity calls are given as the source filed them. Rule for the calls: active = growth percent below 10; inactive = the rest.

Consider `O=C1C=CC(=CC=C2N(Cc3ccc4ccccc4c3)c3ccccc3N2Cc2ccc3ccccc3c2)C=C1`, for which the growth with SK-MEL-2 melanoma was -12.8% (active) and -12.7% (active); in the test with EKVX NSCLC, 33.7% (inactive) and 32.9% (inactive); with SN12C renal, 6.94% (active) and 13.3% (inactive); in the test on UO-31 renal, 103% (inactive) and 98.5% (inactive); in the test with TK-10 renal it was 63.6% (inactive) and 74% (inactive); in the test on ACHN renal it was 77.2% (inactive) and 78.6% (inactive). The growth with CAKI-1 renal was 77.6% (inactive) and 70.8% (inactive); in the test with A498 renal, 106% (inactive) and 109% (inactive); in the test on CCRF-CEM leukemia, 21.7% (inactive) and 10.9% (inactive); with MOLT-4 leukemia, 22.5% (inactive) and 17.6% (inactive); in the test with SR leukemia, 3.48% (active); in the test with RPMI-8226 leukemia it was -5.25% (active) and -13.4% (active). The growth with OVCAR-8 ovarian was 20.2% (inactive) and 24.9% (inactive); in the test with OVCAR-5 ovarian it was 36.6% (inactive) and 47.2% (inactive); with OVCAR-4 ovarian, 37.9% (inactive) and 27.6% (inactive); in the test on SK-OV-3 ovarian, 13.4% (inactive) and 46.4% (inactive); in the test with IGROV1 ovarian it was 7.62% (active) and 29.5% (inactive); in the test with OVCAR-3 ovarian it was 24.2% (inactive) and -1.46% (active). The growth is 52.3% (inactive) and 32.6% (inactive) with HS 578T breast; 104% (inactive) and 102% (inactive) in the test with NCI/ADR-RES ovarian.
As to `COc1cccc(NC(=O)c2ccc(NC(=O)CCl)s2)c1`, the growth was 79.6% (inactive) in the test on SK-MEL-2 melanoma; 95% (inactive) in the test with EKVX NSCLC; -14.4% (active) in the test with SN12C renal; 62.1% (inactive) with UO-31 renal; 54.8% (inactive) in the test with TK-10 renal; 66.4% (inactive) with ACHN renal. In addition, the growth in the test on CAKI-1 renal is 53.8% (inactive); in the test with A498 renal, 108% (inactive); with CCRF-CEM leukemia, 1.03% (active); in the test on MOLT-4 leukemia, -7.31% (active); in the test on SR leukemia it was -0.752% (active); with RPMI-8226 leukemia, -22.9% (active). The growth with OVCAR-8 ovarian is 10.2% (inactive); in the test with OVCAR-5 ovarian it was 47.3% (inactive); in the test with OVCAR-4 ovarian, 94.6% (inactive); in the test with SK-OV-3 ovarian, -1.99% (active); in the test with IGROV1 ovarian, -13.4% (active); with OVCAR-3 ovarian, 35.8% (inactive). Moreover, the growth in the test on HS 578T breast was 65.9% (inactive); with NCI/ADR-RES ovarian, 22.5% (inactive).
For the compound `CCCCC[C@@H]1C/C=C(\C)[C@@H](O)C(C)(C)C(=O)[C@@H](C)/C=C(\C)[C@@H]2C[C@H](O)C[C@](O)(CC(=O)O1)O2`, the growth is 9.84% (active) with SK-MEL-2 melanoma; 21.4% (inactive) with EKVX NSCLC; 76.8% (inactive) in the test with SN12C renal; 20.4% (inactive) with UO-31 renal; 55.1% (inactive) in the test with TK-10 renal; 19.7% (inactive) in the test with ACHN renal. Besides, the growth in the test on CAKI-1 renal is 47.1% (inactive); with A498 renal it was 30% (inactive); in the test on CCRF-CEM leukemia it was 28.9% (inactive); in the test on MOLT-4 leukemia, 18.2% (inactive); in the test on SR leukemia, 17.1% (inactive); in the test on RPMI-8226 leukemia, 8.23% (active). Further, the growth with OVCAR-8 ovarian was 42.3% (inactive); in the test on OVCAR-5 ovarian, 78% (inactive); in the test with OVCAR-4 ovarian it was 27.7% (inactive); with SK-OV-3 ovarian, 78.6% (inactive); with IGROV1 ovarian, 58.5% (inactive); in the test on OVCAR-3 ovarian, 35.6% (inactive). The growth is 47.7% (inactive) with HS 578T breast and 19.7% (inactive) with NCI/ADR-RES ovarian.
For the compound `c1n[nH]cc1-c1nc2ccc3[nH]ncc3c2c2c1CC1(CCOCC1)CC2`, the growth with SK-MEL-2 melanoma is 24.5% (inactive); with EKVX NSCLC, 55.3% (inactive); with SN12C renal it was 28.8% (inactive); in the test on UO-31 renal, 55.4% (inactive); in the test with TK-10 renal, 29.2% (inactive); with ACHN renal, 22.1% (inactive). Further, the growth in the test on CAKI-1 renal is 4.86% (active); with A498 renal, -3.86% (active); in the test with CCRF-CEM leukemia, 19.3% (inactive); in the test on MOLT-4 leukemia, 22.2% (inactive); in the test on SR leukemia, 2.94% (active); in the test with RPMI-8226 leukemia, 49.8% (inactive). Also, the growth is 35.4% (inactive) in the test on OVCAR-8 ovarian; 87.7% (inactive) in the test with OVCAR-5 ovarian; 70.2% (inactive) in the test on OVCAR-4 ovarian; -0.483% (active) with SK-OV-3 ovarian; 61.2% (inactive) in the test with IGROV1 ovarian; 52.5% (inactive) in the test with OVCAR-3 ovarian. In addition, the growth is 5.29% (active) in the test on HS 578T breast and 96.5% (inactive) in the test on NCI/ADR-RES ovarian.
On to `COc1cc(CNC(=O)[C@]23CCC(C)(C)CC2C2=CCC4[C@@]5(C)CCC(OC(C)=O)C(C)(C)C5CC[C@@]4(C)[C@]2(C)CC3)ccc1OCc1cn(-c2ccc(Cl)cc2Cl)nn1` (stereo not given in full), for which the growth is 99.8% (inactive) in the test on SK-MEL-2 melanoma; 86.5% (inactive) in the test with EKVX NSCLC; 94.1% (inactive) in the test with SN12C renal; 80.2% (inactive) in the test on UO-31 renal; 134% (inactive) in the test with TK-10 renal; 101% (inactive) in the test on ACHN renal. Moreover, the growth is 77.9% (inactive) with CAKI-1 renal; 146% (inactive) in the test with A498 renal; 98.2% (inactive) in the test on CCRF-CEM leukemia; 104% (inactive) in the test on MOLT-4 leukemia; 103% (inactive) in the test with SR leukemia; 89.9% (inactive) in the test on RPMI-8226 leukemia. For the same compound, the growth is 102% (inactive) with OVCAR-8 ovarian; 102% (inactive) with OVCAR-5 ovarian; 102% (inactive) in the test on OVCAR-4 ovarian; 112% (inactive) in the test on SK-OV-3 ovarian; 92.8% (inactive) with IGROV1 ovarian; 112% (inactive) in the test with OVCAR-3 ovarian. The results for the growth in the test on HS 578T breast and in the test on NCI/ADR-RES ovarian were 100% (inactive) and 120% (inactive), respectively.
Take `Cc1ccc(S(=O)(=O)Nc2ccc(-c3ccc4c(c3)NC(=O)/C4=C\c3ccc[nH]3)cc2)cc1`: the growth in the test with SK-MEL-2 melanoma is 105% (inactive); in the test on EKVX NSCLC it was 35.7% (inactive); in the test with SN12C renal it was 85.8% (inactive); with UO-31 renal, 93.9% (inactive); in the test on TK-10 renal, 98.4% (inactive); in the test on ACHN renal, 93.5% (inactive). For the same compound, the growth with CAKI-1 renal was 87.3% (inactive); with A498 renal it was 112% (inactive); in the test with CCRF-CEM leukemia, 62.3% (inactive); in the test with MOLT-4 leukemia, 68.1% (inactive); in the test with SR leukemia, -3.97% (active); in the test with RPMI-8226 leukemia, 63.6% (inactive). The growth was 86.7% (inactive) with OVCAR-8 ovarian; 90.8% (inactive) in the test with OVCAR-5 ovarian; 83.3% (inactive) in the test with OVCAR-4 ovarian; 108% (inactive) with SK-OV-3 ovarian; 93.5% (inactive) in the test with IGROV1 ovarian; 125% (inactive) in the test on OVCAR-3 ovarian. Besides, the results for the growth in the test on HS 578T breast and in the test on NCI/ADR-RES ovarian were 92.2% (inactive) and 89% (inactive), respectively.
For the compound `COc1ccc(NC(=O)N/N=C/c2c[nH]c3ccccc23)cc1`, the growth in the test with SK-MEL-2 melanoma is -10.7% (active); with EKVX NSCLC, 43.1% (inactive); in the test with SN12C renal, 34.4% (inactive); with UO-31 renal, 40.3% (inactive); in the test with TK-10 renal, 74.4% (inactive); in the test on ACHN renal it was 51.1% (inactive). The growth was 44% (inactive) in the test on CAKI-1 renal; 85.5% (inactive) in the test on A498 renal; 21% (inactive) with CCRF-CEM leukemia; 20.5% (inactive) in the test on MOLT-4 leukemia; 23.4% (inactive) in the test on SR leukemia; 24.9% (inactive) in the test on RPMI-8226 leukemia. In addition, the growth is 20.5% (inactive) with OVCAR-8 ovarian; 37.4% (inactive) in the test with OVCAR-5 ovarian; 69.9% (inactive) in the test on OVCAR-4 ovarian; 37.5% (inactive) in the test with SK-OV-3 ovarian; 40.8% (inactive) in the test on IGROV1 ovarian; -34.1% (active) in the test on OVCAR-3 ovarian. Further, the growth in the test on HS 578T breast is 27.1% (inactive); in the test with NCI/ADR-RES ovarian, 15.3% (inactive).

Values taken from PubChem BioAssay (NCI).
